Measurements taken from publication PMC11442847.

Tests used:
Assay in all cases: cross-linking mass spectrometry
Settings in all cases: DSSO, not determined
ATP1B3 = ATP1B3 (UniProt P54709)
DIP2B = DIP2B (UniProt Q9P265)
INPP5F = INPP5F (UniProt Q9Y2H2)
ITPR2 = ITPR2 (UniProt Q14571)
NMI = NMI (UniProt Q13287)
S100A6 = S100A6 (UniProt P06703)
SLC44A1 = SLC44A1 (UniProt Q8WWI5)
WAC = WAC (UniProt Q9BTA9)

## PLS3, P13797
ATP1B3
  cross-linked residues: K42 - K182

## PLK3, Q9H4B4
DIP2B
  cross-linked residues: K217 - K118

## B2M, P61769
INPP5F
  cross-linked residues: K39 - K352

## OAS2, P29728
ITPR2
  cross-linked residues: K388 - K954

## RNASEH1, O60930
NMI
  cross-linked residues: K236 - K156

## TPD52L2, O43399
S100A6
  cross-linked residues: K175 - K47

## KNTC1, P50748
SLC44A1
  cross-linked residues: K859 - K145

## CENPN, Q96H22
WAC
  cross-linked residues: K245 - K175
